The values below come from PubChem BioAssay AID2685 (National Center for Advancing Translational Sciences (NCATS), 2010).

Out of some 320,000 compounds screened, about 2,100 (0.66%) were called active. Inconclusive results (about 53%) are left out. Calls come from the whole dose curve; as a rule, active = well fitted inhibition curve with a large enough effect in the signal ratio, with a control signal flat (not every such curve was filed as active); inconclusive = small, poorly fitted or top-dose-only effect, or effect the other way, or a change in a side signal; inactive = flat fitted curve, though single readings scatter; the % refers to the signal ratio. The full list was thinned out, with actives kept by preference.
Potency is the fitted concentration of half-maximal effect.

This assay can be described thus: qHTS Assay for Lipid Storage Modulators in Drosophila S3 Cells.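 For cell number change: cells counted by Cell Tracker Red CMTPX staining in the red channel.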 For lipid storage change, negative = inhibition: % is set by controls: 0 for no effect and ±100 for the full control effect. To be noted: BODIPY lipid droplet fluorescence, 18-24 h, cells fed with added oleic acid; cell number change: measured here: cell count max response; series mostly up to 46.1 µM; lipid storage change, negative = inhibition: at the top concentration. An outline of the steps:
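Drosophila S3 cells loaded with oleic acid (400 uM, as added) and compounds at several concentrations; lipid droplets imaged by 488-nm laser-scanning cytometry, 500–530 nm intensity and object ratio to cell channel. Percent activity normalized to 20 uM Triacsin C.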
Consider `CCOC(=O)c1c(C)[nH]c(NC(=O)Nc2ccc(NC(C)=O)cc2)c1C`, for which the call was inactive and the cell number change was 22.7%.
For `COc1ccc(S(=O)(=O)NC(C)C(=O)Nc2ccccc2F)cc1` (configuration not stated), the “lipid storage change, negative = inhibition” value is 11.5% (inactive) and the cell number change was 4.07%.
Take `Fc1cnc(N2CCOCC2)nc1N1CCc2ccccc21`: the “lipid storage change, negative = inhibition” value was 1.02% (inactive) and the cell number change came to -10.6%.
In the case of `O=C(CN1C(=O)S/C(=C\c2ccccc2)C1=O)NC1CCS(=O)(=O)C1` (configuration not stated), the Potency is 20.6 µM (active).
Regarding `Fc1ccc(NC(=S)N2CCc3ccccc32)cc1`, the Potency is 16.4 µM (active) and the cell number change was -10.9%.
Consider `CCOc1ccc(/C=C/C2=Cc3c(sc(NC(=O)CSc4n[nH]c(N)n4)c3C#N)C(C)(C)C2)cc1`, for which the Potency was 14.6 µM (active) and the cell number change is -29.6%.
With `Cc1ccccc1CN(C)C(C)C(=O)NCc1ccccc1` (configuration not stated), the “lipid storage change, negative = inhibition” value is 7.5% (inactive) and the cell number change amounted to 16.8%.
For `O=C(CCCCCNC(=O)N1CCn2c1nc1ccccc12)N[C@@H](C(=O)O)c1ccccc1`, the “lipid storage change, negative = inhibition” value is 7.77% (inactive) and the cell number change is -11.9%.
For the compound `O=S(=O)(NC1CCN(Cc2ccccc2)CC1)c1ccc(Cl)cc1`, the “lipid storage change, negative = inhibition” value is 0.306% (inactive) and the cell number change was -5.28%.
As to `COc1cc(C(=O)Nc2ccc3c(c2)C(=O)N(CCC(=O)O)C3=O)cc(OC)c1OC`, the “lipid storage change, negative = inhibition” value is 3.95% (inactive) and the cell number change is 1.68%.
On to `CCCNC(=O)COC(=O)c1ccc(N2CCCC2)c([N+](=O)[O-])c1`, for which the “lipid storage change, negative = inhibition” value is -3.38% (inactive) and the cell number change was 10%.
On the same counts, the results for `Cc1ccc(N2CC(NC(=O)C(=O)c3c[nH]c4ccccc34)CC2=O)cc1C` (configuration not stated) are 1.15% (inactive) and 20.5%.
On to `N#CCOc1ccccc1/C=C/c1nc2ccccc2c(=O)[nH]1`, for which the Potency was 0.82 µM (active) and the cell number change is 5.41%.
As to `COc1ccccc1NC(=O)NNC(=O)C(C)Oc1ccc2ccccc2c1` (configuration not stated), the “lipid storage change, negative = inhibition” value was 6.71% (inactive) and the cell number change was 7.76%.
With `CCOC(=O)N1CCC(N(CCN(C)C)C(=S)Nc2ccccc2OC)CC1`, the compound was called inactive and the cell number change is 7.57%.
Regarding `Cc1ccc[n+](/C(=C\C(=C=[N-])C#N)C(=O)c2ccc(Cl)cc2)c1`, the “lipid storage change, negative = inhibition” value is 6.04% (inactive) and the cell number change worked out at 18.6%.
With `Cc1ccc(NC(=O)CCC(=O)OCCCC(F)(F)C(F)(F)F)cc1`, the “lipid storage change, negative = inhibition” value was -0.336% (inactive) and the cell number change is -12.9%.
On the same counts, the results for `CC(OC(=O)Cc1ccc(Br)cc1)C(=O)NC1CCCCC1C` (configuration not stated) are -22.8% (inactive) and 5.28%.
With `Cc1cccc(C(=O)NCCC(=O)NCc2ccccc2F)c1`, the “lipid storage change, negative = inhibition” value is -21.2% (inactive) and the cell number change was 10.5%.
